In PubChem BioAssay (NCATS):
“And” between values parts separate entries of the source, which are not always exact repeats. Equal entries are not always repeated. Inconclusive results are not listed. Where a call stands in place of a potency, no number is given. The source made the active and inactive calls. Unless noted, calls come from the whole dose curve; as a rule, active = well fitted curve in the direction sought with a large enough effect; inconclusive = small, poorly fitted or top-dose-only effect, or another doubt; inactive = no such curve, though single readings can be large; an effect the other way counts as inactive or inconclusive.

What was measured:
[1] = target: Alpha-galactosidase (Coffea arabica) (UniProt Q42656); assay: Counterscreen for Glucocerebrosidase Inhibitors: qHTS Assay for Coffee Bean alpha-Galactosidase at pH 5.9 (AID 998)
Sequence of Alpha-galactosidase (Coffea arabica) (Q42656 whole entry, looked up): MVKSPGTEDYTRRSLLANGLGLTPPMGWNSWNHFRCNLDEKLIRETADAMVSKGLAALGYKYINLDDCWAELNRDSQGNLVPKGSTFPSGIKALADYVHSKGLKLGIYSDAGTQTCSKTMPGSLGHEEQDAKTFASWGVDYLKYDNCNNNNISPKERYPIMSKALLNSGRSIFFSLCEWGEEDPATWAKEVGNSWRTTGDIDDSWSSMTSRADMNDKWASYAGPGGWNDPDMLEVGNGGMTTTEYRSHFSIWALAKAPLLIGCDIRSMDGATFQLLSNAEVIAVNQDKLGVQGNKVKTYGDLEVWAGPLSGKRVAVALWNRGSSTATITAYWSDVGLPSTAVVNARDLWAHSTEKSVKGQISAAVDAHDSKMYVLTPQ
How it was run: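 Fluorogenic 4-MU substrate hydrolysis, 80 uM substrate and 2 nM coffee bean alpha-galactosidase, pH 5.9 citrate buffer, 20 min at room temperature, then NaOH/glycine stop. Titration 0.7 nM–77 uM, normalized to no-enzyme and enzyme controls, AC50 via Hill equation.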

[2] = Validation of Assay for Modulators of Lamin A Splicing (AID 1459; active = well fitted curve in the direction sought with a large enough effect in the signal ratio; the % refers to the signal ratio;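 note: cells exposed to compound for two days before reading; ratio rise marks activators and ratio drop marks inhibitors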)
How it was run: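 Readout: ratio of GFP (500-530 nm) to RFP (575-640 nm) total object intensity by 488 nm laser-scanning cytometry after 48 hrs. Cells were HeLa S3 clones carrying lamin A-EGFP minigene plus DsRed2 viability reporter; vehicle 0.5% DMSO final.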

[3] = target: DNA repair nuclease/redox regulator APEX1 (Homo sapiens) (UniProt P27695); assay: qHTS Validation Assay for Inhibitors of the Human Apurinic/apyrimidinic Endonuclease 1 (APE1) (AID 1705;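 note: TAMRA fluorescence gain over two minutes as APE1 cuts a quenched THF abasic duplex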)
Sequence of DNA repair nuclease/redox regulator APEX1 (Homo sapiens) (P27695 whole entry, looked up): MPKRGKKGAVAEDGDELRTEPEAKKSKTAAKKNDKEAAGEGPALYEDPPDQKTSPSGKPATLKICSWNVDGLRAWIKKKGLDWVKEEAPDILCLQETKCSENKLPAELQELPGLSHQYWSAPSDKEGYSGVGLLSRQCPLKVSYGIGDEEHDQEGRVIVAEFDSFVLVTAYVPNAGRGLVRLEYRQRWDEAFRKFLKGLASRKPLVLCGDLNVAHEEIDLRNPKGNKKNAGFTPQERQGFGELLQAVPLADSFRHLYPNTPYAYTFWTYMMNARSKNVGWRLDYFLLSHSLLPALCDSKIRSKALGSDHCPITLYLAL
How it was run: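 Read-out: TAMRA fluorescence (525 nm ex, 598 nm em) from cleavage of a quenched THF abasic-site duplex, 50 nM final; activity taken as intensity change between third and first of three reads 60 s apart.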

[4] = Counterscreen for APE1 Inhibitors: Fluorescent Dye Displacement Validation Assay (AID 1707)
How it was run: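 Signal: ThO fluorescence (ex 480 nm/em 540 nm) on binding 50 nM dsDNA; displacement by test compound reduces it. Conditions: 250 nM dye, 50 mM Tris-HCl pH7.5, 2 mM MgCl2, 50mM NaCl, 0.01% Tween-20.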

[5] = target: Endonuclease 4 (Escherichia coli (strain K12)) (UniProt P0A6C1); assay: Counterscreen for APE1 Inhibitors: qHTS Validation Assay for Inhibitors of Endonuclease IV (AID 1708)
How it was run: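 Incision of a double-stranded 50 nM TAMRA/BHQ-2 abasic substrate was followed kinetically (525/598 nm, reads every 60 s) after 15 min enzyme–compound preincubation with 2 nM EndoIV in pH 7.5 Tris buffer with MgCl2, DTT and Tween-20; concentration-response format.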

[6] = qHTS for differential inhibitors of proliferation of Plasmodium falciparum line 7G8 (AID 1815);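 note: parasite growth measured after three days of incubation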; note: potency is the fitted concentration of half-maximal effect
[7] = qHTS for differential inhibitors of proliferation of Plasmodium falciparum line GB4 (AID 1816); conditions: Potency: Plasmodium falciparum GB4 proliferation inhibition;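 note: parasite growth measured after 72 h incubation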; note: potency is the fitted concentration of half-maximal effect
[8] = qHTS for differential inhibitors of proliferation of Plasmodium falciparum line 3D7 (AID 1876); note: potency is the fitted concentration of half-maximal effect
[9] = qHTS for differential inhibitors of proliferation of Plasmodium falciparum line D10 (AID 1877);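 note: parasites grown with compound for 72 h before DNA staining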; note: potency is the fitted concentration of half-maximal effect
[10] = qHTS for differential inhibitors of proliferation of Plasmodium falciparum line Dd2 (AID 1882); conditions: Potency: Plasmodium falciparum Dd2 proliferation inhibition; note: nearly all actives have a fitted effect of over 65% in size; note: potency is the fitted concentration of half-maximal effect
How it was run: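 SYBR Green DNA fluorescence (ex 485, em 535 nm) after overnight lysis quantifies parasite growth; compound exposure lasted 72 h at 37 C on infected red cells at 2.5% hematocrit, 0.3% parasitemia (final). Artemisinin 0.29 uM and vehicle wells define normalization.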

[11] = qHTS for differential inhibitors of proliferation of Plasmodium falciparum line W2 (AID 1883); conditions: Potency: Plasmodium falciparum W2 proliferation inhibition;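 note: parasites grown with compound for 72 h before lysis and staining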; note: potency is the fitted concentration of half-maximal effect
[12] = qHTS for differential inhibitors of proliferation of Plasmodium falciparum line HB3 (AID 1886); conditions: Potency: Plasmodium falciparum HB3 proliferation inhibition;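 note: parasites grown with compound for 72 h before SYBR Green readout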; note: potency is the fitted concentration of half-maximal effect
[13] = qHTS Assay for Modulators of Human Peripheral Myelin Protein 22 (PMP22) Expression/Activity (AID 1967; active = well fitted curve in the direction sought with a large enough effect in the signal ratio; the % refers to the signal ratio)
How it was run: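 Mouse MSC80 Schwann line, Pmp22 promoter–CBG68 reporter, EF-alpha–CBR internal control. 24h compound exposure, 37 °C/5% CO2, DMEM + 10% FBS. Readout: corrected green/red luminescence ratio, normalized to untreated cells; concentration-response curves fitted and classified.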

[14] = target: Ferritin light chain (Equus caballus) (UniProt P02791); assay: qHTS Validation Assay for Identification of Novel General Anesthetics (AID 2323)
Sequence of Ferritin light chain (Equus caballus) (P02791 2-175 limits assumed): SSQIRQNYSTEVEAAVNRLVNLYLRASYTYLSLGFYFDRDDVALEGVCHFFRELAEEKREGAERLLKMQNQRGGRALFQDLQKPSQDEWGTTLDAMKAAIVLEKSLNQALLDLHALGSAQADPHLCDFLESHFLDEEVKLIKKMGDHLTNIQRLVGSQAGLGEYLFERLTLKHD
How it was run: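 10 uM horse-spleen apoferritin + 1-AMA (50% saturated, PBS); cpd pin-transferred, 10 min RT. Ex 380/Em 535 nm endpoint. Activity normalized between free 1-AMA and 1-AMA/apoferritin; 4-parameter Hill fit of concentration-response.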

[15] = qHTS Assay for Lipid Storage Modulators (AID 1519; calls by dose curve); conditions: Drosophila S3 cells, BODIPY lipid droplet/cell ratio, laser cytometry, cells loaded with oleic acid
How it was run: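 Cells seeded at 5,000 per well were treated with compounds over a concentration series and loaded with oleic acid (400 uM, as added). Lipid droplet fluorescence (488 nm excitation, 500-530 nm channel) was read by laser-scanning cytometry and normalized to 20 uM Triacsin C.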

[16] = target: Alpha-galactosidase A (Homo sapiens) (UniProt P06280); assay: Counterscreen for Glucocerebrosidase Inhibitors: qHTS Assay for Human alpha-Galactosidase at pH 4.5 (AID 992)
Sequence of Alpha-galactosidase A (Homo sapiens) (P06280 whole entry, looked up): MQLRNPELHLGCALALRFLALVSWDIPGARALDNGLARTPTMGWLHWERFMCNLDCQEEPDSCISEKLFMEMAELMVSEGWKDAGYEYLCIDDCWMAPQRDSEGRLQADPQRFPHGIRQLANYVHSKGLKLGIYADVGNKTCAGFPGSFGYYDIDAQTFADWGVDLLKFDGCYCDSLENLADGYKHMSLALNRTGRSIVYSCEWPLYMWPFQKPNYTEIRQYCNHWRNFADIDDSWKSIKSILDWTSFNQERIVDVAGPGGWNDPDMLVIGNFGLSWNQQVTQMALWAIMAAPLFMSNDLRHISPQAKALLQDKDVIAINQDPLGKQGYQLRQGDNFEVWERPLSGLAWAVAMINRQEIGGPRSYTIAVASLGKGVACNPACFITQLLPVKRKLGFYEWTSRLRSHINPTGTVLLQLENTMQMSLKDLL
How it was run: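 Citrate buffer pH 4.5, Tween-20 0.005%. Enzyme 2 nM, substrate 80 uM, 20 min RT. Stop pH 10. Fluorescence Ex 365/Em 440. AC50 by Hill fit.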

[17] = target: alpha-glucosidase (Oryza sativa, rice) (UniProt Q653V4); assay: Counterscreen for Glucocerebrosidase Inhibitors: qHTS Assay for Rice alpha-Glucosidase at pH 5.0 (AID 997)
How it was run: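 Endpoint fluorogenic assay at pH 5.0: compounds (0.7 nM to 77 uM) titrated against 4 nM rice enzyme and 400 uM 4-MU-alpha-glucoside for 20 min at room temperature; NaOH/glycine stop, read ex 365/em 440 nm, Hill-fitted AC50.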

[18] = measured here: cell count channel max response
[19] = measured here: lipid channel max response

Row | Compound | outcome [1] | outcome [2] | Potency [3] | Potency [4] | Potency [5] | Potency [6] | Potency [7] | Potency [8] | Potency [9] | Potency [10] | Potency [11] | Potency [12] | outcome [13] | outcome [14] | activity change, negative = inhibition ([15]; at 57.5 µM (top of the series)) | max response [15, 18] | max response [15, 19] | outcome [16] | outcome [17] | activity change, negative = inhibition ([15]; at 25.7 µM (top of the series))
1 | C[N+](C)(C)CC(=O)O | inactive | inactive | inactive | inactive | inactive | inactive | inactive | inactive | inactive | inactive | inactive | inactive | inactive | inactive | – | – | – | – | – | –
2 | C[C@@H](N)Cc1cnc[nH]1 | – | inactive | inactive | inactive | – | – | inactive | inactive | inactive | inactive | – | inactive | inactive | inactive | 0.775% (inactive) | -2.18% | -3.82% | – | – | –
3 | CC[C@@H]1C(=O)OC[C@@H]1Cc1cncn1C | – | inactive | inactive | inactive | inactive | inactive | inactive | inactive | inactive | inactive | – | inactive | inactive | inactive | -0.176% (inactive) and -1.27% (inactive) | 23.8% and 24.9% | 22.1% and 21.9% | – | – | –
4 | COc1cc(C(O)CN)ccc1O (configuration not stated) | – | inactive | inactive | inactive | inactive | inactive | inactive | inactive | inactive | inactive | inactive | inactive | – | inactive | – | – | – | – | – | –
5 | NCc1cc(=O)[nH]o1 | inactive | inactive | inactive | inactive | inactive | inactive | inactive | inactive | inactive | inactive | inactive | inactive | inactive | inactive | -0.672% (inactive) | 5.31% | 4.46% | inactive | inactive | –
6 | S=C(NC1CCCCC1)N1CCC(c2cnc[nH]2)CC1 | inactive | inactive | inactive | inactive | – | inactive | – | 11.2 µM (active) | inactive | inactive | 11.2 µM (active) | – | inactive | inactive | 0.457% (inactive) | 8.5% | 6.88% | inactive | inactive | –
7 | Cc1nccc2c1[nH]c1ccccc12 | inactive | inactive | – | inactive | inactive | 14.1 µM (active) | 12.6 µM (active) | – | – | inactive | 10 µM (active) | 11.2 µM (active) | – | – | 2.54% (inactive) | 6.61% and 77.2% | 6.19% and 80.2% | inactive | inactive | 0.405% (inactive)
8 | NC(CCP(=O)(O)O)C(=O)O (configuration not stated) | – | inactive | inactive | inactive | – | inactive | inactive | inactive | inactive | inactive | inactive | inactive | inactive | inactive | 2.25% (inactive) | 14.5% | 18.2% | – | – | –
9 | C[C@]12CCC3C(CC[C@H]4C[C@H](O)CC[C@]34C)C1CC[C@@H]2C(=O)CO (some centres not stated) | – | inactive | inactive | inactive | inactive | 7.94 µM (active) | 14.1 µM (active) | – | 8.91 µM (active) | – | 10 µM (active) | – | – | inactive | – | – | – | – | – | –
10 | Cn1cnc(CCN)c1 | inactive | inactive | inactive | inactive | inactive | inactive | inactive | inactive | inactive | inactive | inactive | inactive | inactive | inactive | 1.27% (inactive) | 34.2% | 35.2% | inactive | inactive | –
11 | C[N+]1(C)C2CCC1CC(OC(=O)C(CO)c1ccccc1)C2 (configuration not stated) | – | inactive | inactive | inactive | inactive | inactive | inactive | inactive | inactive | inactive | inactive | inactive | inactive | inactive | -1.3% (inactive) | -18.3% | -18.4% | – | – | –
12 | O=C1CCCN1CC#CCN1CCCC1 | inactive | inactive | inactive | inactive | inactive | inactive | inactive | inactive | inactive | inactive | inactive | inactive | inactive | inactive | 5.07% (inactive) and 8.93% (inactive) and 0.711% (inactive) | 5.66% and 4.2% and 20.8% | 13% and 25.8% and 21.1% | inactive | inactive | –
13 | O=C(Cc1ccc(Cl)c(Cl)c1)N1CCCCC1CN1CCCC1 (configuration not stated) | – | inactive | inactive | inactive | inactive | 5.01 µM (active) | – | 12.6 µM (active) | – | 7.94 µM (active) | 2 µM (active) | – | – | inactive | 3.16% (inactive) | 16.5% | 19.9% | – | – | –
14 | Oc1ccc2c3c1O[C@H]1c4[nH]c5c(c4C[C@@]4(O)[C@@H](C2)N(CC2CC2)CC[C@]314)C[C@@]1(O)[C@H]2Cc3ccc(O)c4c3[C@@]1(CCN2CC1CC1)[C@H]5O4 | – | inactive | inactive | inactive | – | – | 15.8 µM (active) | 11.2 µM (active) | 10 µM (active) | – | 12.6 µM (active) | 12.6 µM (active) | inactive | inactive | -0.289% (inactive) | -23.9% | -23.6% | – | – | –
